Records with an inconclusive call do not appear. The source made the active and inactive calls. Unless noted, calls come from the whole dose curve; as a rule, active = well fitted curve in the direction sought with a large enough effect in the repeat runs; inconclusive = weak or mixed curves; inactive = no such curve, though single readings can be large; an effect the other way counts as inactive or inconclusive.
What was measured:
[1] = target: Estrogen receptor beta (Homo sapiens) (UniProt Q92731); experiment: qHTS assay to identify small molecule agonists of the estrogen receptor beta (ER-beta) signaling pathway (AID 1259377; active = well fitted activation curve with a large enough effect in the signal ratio in the repeat runs, not every such curve was filed as active; the % refers to the signal ratio)
Estrogen receptor beta (Homo sapiens), sequence (Q92731 whole entry, looked up): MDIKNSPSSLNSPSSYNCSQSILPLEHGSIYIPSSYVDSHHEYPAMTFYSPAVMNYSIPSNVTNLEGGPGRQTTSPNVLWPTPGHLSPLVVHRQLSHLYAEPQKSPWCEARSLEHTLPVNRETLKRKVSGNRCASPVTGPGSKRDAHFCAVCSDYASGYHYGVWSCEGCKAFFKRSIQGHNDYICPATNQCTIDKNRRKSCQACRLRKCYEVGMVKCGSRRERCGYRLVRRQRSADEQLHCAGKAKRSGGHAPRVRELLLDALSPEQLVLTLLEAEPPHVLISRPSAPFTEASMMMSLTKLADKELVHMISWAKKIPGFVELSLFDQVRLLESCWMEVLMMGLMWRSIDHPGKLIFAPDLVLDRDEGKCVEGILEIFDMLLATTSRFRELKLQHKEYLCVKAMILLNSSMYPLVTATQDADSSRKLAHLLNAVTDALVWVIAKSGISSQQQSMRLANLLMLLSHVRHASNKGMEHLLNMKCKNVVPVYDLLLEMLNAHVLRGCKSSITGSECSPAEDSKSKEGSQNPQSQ
Method in brief: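 ER-beta-UAS-bla HEK293T cells in medium with 2% charcoal-stripped FBS were exposed to compounds for 16 h at 37C. Beta-lactamase reporter activity was read as fluorescence after 2 h with LiveBLAzer B/G FRET substrate at room temperature.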

[2] = target: Estrogen receptor beta (Homo sapiens) (UniProt Q92731); experiment: qHTS assay to identify small molecule antagonists of the estrogen receptor beta (ER-beta) signaling pathway (AID 1259378; active = well fitted inhibition curve with a large enough effect in the signal ratio in the repeat runs, not every such curve was filed as active; the % refers to the signal ratio)
Method in brief: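 ER-beta-UAS-bla HEK293T (GripTite) cells in 2% charcoal-stripped FBS medium were preincubated 6 hr at 37C, dosed with compound, then stimulated with 1 nM E2 (final) for 16 hr; beta-lactamase reporter read by B/G FRET fluorescence after 2 hr substrate loading.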

[3] = qHTS assay to identify small molecule agonists of the androgen receptor (AR) signaling pathway in the presence of an antagonist - cell viability counter screen (AID 1259379);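 note: MDA-kb2 human breast cancer cells carrying an MMTV luciferase reporter; series mostly up to about 92 µM; nearly all actives have a fitted effect of over 25% in size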
Method in brief: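 In MDA-kb2 cells (human breast carcinoma, MMTV-luciferase), compounds at 15 concentrations plus 3.0uM nilutamide; 16 hr, 37C, 0% CO2; CellTiter-Fluor fluorescence read for viability.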

[4] = qHTS assay to identify small molecule agonists of the estrogen receptor beta (ER-beta) signaling pathway - cell viability counter screen (AID 1259380); note: nearly all actives have a fitted effect of over 30% in size
Method in brief: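 Viability of ER-beta-UAS-bla HEK293T cells was determined by CellTiter-Glo luminescence following 16 hr treatment with test compounds at 37C.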

[5] = target: Androgen receptor (Homo sapiens) (UniProt P10275); experiment: qHTS assay to identify small molecule agonists of the androgen receptor (AR) signaling pathway in the presence of an antagonist (AID 1259381; calls by dose curve; note: nearly all actives have a fitted effect of over 15% in size)
Androgen receptor (Homo sapiens), sequence (P10275 whole entry, looked up): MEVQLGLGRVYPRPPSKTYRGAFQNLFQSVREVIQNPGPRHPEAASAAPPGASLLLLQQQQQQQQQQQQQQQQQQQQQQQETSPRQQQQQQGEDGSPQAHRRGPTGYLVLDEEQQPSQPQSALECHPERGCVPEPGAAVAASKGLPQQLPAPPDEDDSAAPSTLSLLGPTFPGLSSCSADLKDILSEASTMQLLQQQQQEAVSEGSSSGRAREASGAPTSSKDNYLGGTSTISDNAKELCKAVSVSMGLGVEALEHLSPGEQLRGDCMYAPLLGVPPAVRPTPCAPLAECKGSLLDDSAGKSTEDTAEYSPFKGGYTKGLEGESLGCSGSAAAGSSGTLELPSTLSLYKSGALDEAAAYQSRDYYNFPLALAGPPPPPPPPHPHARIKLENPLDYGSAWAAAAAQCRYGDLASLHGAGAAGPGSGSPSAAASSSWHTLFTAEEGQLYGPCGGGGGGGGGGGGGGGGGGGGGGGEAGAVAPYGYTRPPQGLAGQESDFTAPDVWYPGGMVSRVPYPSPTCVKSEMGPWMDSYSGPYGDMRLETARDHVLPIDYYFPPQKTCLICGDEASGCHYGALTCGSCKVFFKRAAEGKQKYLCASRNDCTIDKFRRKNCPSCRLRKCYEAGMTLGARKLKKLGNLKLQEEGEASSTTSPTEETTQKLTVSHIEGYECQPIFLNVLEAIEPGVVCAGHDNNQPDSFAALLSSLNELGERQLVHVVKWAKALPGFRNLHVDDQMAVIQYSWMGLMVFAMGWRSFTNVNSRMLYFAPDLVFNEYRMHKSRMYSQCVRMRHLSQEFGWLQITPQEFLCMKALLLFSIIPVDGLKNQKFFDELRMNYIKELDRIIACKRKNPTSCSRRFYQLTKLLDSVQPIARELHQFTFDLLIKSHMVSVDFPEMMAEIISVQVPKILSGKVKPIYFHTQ
Method in brief: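 Here, 15-concentration compound series were pin-transferred onto MDA-kb2 MMTV-luciferase cells already dosed with nilutamide (3.0uM final). After 16hr at 37C, ONE-Glo was added and luminescence read 30min later at room temperature.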

[6] = qHTS assay to identify small molecule antagonists of the estrogen receptor beta (ER-beta) signaling pathway - cell viability counter screen (AID 1259382); note: series mostly up to about 92 µM; nearly all actives have a fitted effect of over 55% in size
Method in brief: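 Tox21 10K library tested in qHTS format on ER-beta-bla HEK293T cells stimulated with 1nM E2; 16 hr treatment at 37C. Same-well CellTiter-Glo luminescence served as the cell viability measure.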

[7] = target: Estrogen receptor (Homo sapiens) (UniProt P03372); experiment: qHTS assay to identify small molecule agonists of the estrogen receptor alpha (ER-alpha) signaling pathway in the presence of an antagonist (AID 1259383; calls by dose curve; note: top concentration of the series differs between compounds; nearly all actives have a fitted effect of over 15% in size)
Estrogen receptor (Homo sapiens), sequence (P03372 whole entry, looked up): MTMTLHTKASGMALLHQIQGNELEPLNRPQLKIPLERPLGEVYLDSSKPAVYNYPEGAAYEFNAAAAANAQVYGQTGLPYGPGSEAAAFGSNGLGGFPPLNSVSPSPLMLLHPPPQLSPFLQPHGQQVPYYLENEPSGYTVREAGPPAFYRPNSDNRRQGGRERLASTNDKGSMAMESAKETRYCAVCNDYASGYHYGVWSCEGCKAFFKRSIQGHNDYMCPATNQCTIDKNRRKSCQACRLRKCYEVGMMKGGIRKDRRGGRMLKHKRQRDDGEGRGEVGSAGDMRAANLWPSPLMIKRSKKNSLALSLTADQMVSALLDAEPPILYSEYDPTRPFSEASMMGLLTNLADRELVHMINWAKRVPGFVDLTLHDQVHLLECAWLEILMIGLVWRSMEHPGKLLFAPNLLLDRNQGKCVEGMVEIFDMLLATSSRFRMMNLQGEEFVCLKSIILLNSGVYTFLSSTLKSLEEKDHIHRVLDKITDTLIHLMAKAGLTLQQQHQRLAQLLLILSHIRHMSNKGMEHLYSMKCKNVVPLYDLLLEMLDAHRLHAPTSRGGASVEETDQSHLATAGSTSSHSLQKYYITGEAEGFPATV
Method in brief: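 In VM7Luc4E2 cells, 4,000 per well, compounds at 15 concentrations were co-incubated 22hr at 37C with 10.0nM final ICI-182,780. Luminescence from the stably transfected 4×ERE-luciferase reporter was recorded 30min after ONE-Glo addition.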

[8] = qHTS assay to identify small molecule agonists or antagonists of the thyroid stimulating hormone receptor (TSHR) signaling pathway - wild type cell line counter screen (AID 1259384; calls by dose curve)
Method in brief: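 Wild-type HEK293 cells were plated 18 h at 37 C/5% CO2, pin-dosed with compound plus Ro20-1724 medium, held 30 min at room temperature, then given cAMP-d2 and anti-cAMP-cryptate; fluorescence was read after 1 h. Fifteen concentrations, triplicate.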

[9] = target: Thyrotropin receptor (Homo sapiens) (UniProt P16473); experiment: qHTS assay to identify small molecule antagonists of the thyroid stimulating hormone receptor (TSHR) signaling pathway (AID 1259385; calls by dose curve; note: nearly all actives have a fitted effect of over 20% in size)
Thyrotropin receptor (Homo sapiens), sequence (P16473 whole entry, looked up): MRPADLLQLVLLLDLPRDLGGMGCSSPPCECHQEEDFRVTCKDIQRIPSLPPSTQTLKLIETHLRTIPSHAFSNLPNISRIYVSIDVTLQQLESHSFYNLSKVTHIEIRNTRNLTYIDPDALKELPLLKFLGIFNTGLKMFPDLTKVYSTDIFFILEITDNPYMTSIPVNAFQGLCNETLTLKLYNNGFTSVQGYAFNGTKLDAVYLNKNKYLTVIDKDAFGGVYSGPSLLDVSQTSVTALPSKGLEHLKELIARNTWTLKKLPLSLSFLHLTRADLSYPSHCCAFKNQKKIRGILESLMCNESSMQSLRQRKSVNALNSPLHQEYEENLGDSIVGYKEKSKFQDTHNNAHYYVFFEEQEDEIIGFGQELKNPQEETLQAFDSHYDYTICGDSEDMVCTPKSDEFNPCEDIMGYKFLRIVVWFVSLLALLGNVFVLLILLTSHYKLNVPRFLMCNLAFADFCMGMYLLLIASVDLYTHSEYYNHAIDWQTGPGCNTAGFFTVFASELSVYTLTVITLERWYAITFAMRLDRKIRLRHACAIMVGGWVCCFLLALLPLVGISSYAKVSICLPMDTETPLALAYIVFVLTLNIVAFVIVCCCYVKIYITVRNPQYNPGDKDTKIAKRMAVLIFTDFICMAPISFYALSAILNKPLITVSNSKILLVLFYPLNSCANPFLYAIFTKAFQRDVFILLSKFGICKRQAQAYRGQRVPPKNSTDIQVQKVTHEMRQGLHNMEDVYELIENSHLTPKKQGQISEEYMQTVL
Method in brief: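 TSHR-HEK293 cells were plated and held 18 h at 37C/5% CO2, then given compound plus Ro20-1724 and stimulated with TSH at 1.5 ng/mL final. After 30 min at room temperature, cAMP was detected with cAMP-d2/anti-cAMP-cryptate (1 h) by fluorescence.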

[10] = qHTS assay to identify small molecule agonists of the estrogen receptor alpha (ER-alpha) signaling pathway in the presence of an antagonist - cell viability counter screen (AID 1259386);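 note: series mostly up to about 92 µM; cells exposed to compounds for 22 h at 37 °C before the viability read; nearly all actives have a fitted effect of over 30% in size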
Method in brief: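 Fluorescent CellTiter-Fluor viability signal from VM7Luc4E2 cells, with the reagent added during the final hour of a 22hr compound exposure at 37C in the presence of 10.0nM ICI-182,780.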

[11] = target: Progesterone receptor (Homo sapiens) (UniProt P06401); experiment: qHTS assay to identify small molecule agonists of the progesterone receptor (PR) signaling pathway (AID 1346784; calls by dose curve; note: nearly all actives have a fitted effect of over 30% in size)
Progesterone receptor (Homo sapiens), sequence (P06401 whole entry, looked up): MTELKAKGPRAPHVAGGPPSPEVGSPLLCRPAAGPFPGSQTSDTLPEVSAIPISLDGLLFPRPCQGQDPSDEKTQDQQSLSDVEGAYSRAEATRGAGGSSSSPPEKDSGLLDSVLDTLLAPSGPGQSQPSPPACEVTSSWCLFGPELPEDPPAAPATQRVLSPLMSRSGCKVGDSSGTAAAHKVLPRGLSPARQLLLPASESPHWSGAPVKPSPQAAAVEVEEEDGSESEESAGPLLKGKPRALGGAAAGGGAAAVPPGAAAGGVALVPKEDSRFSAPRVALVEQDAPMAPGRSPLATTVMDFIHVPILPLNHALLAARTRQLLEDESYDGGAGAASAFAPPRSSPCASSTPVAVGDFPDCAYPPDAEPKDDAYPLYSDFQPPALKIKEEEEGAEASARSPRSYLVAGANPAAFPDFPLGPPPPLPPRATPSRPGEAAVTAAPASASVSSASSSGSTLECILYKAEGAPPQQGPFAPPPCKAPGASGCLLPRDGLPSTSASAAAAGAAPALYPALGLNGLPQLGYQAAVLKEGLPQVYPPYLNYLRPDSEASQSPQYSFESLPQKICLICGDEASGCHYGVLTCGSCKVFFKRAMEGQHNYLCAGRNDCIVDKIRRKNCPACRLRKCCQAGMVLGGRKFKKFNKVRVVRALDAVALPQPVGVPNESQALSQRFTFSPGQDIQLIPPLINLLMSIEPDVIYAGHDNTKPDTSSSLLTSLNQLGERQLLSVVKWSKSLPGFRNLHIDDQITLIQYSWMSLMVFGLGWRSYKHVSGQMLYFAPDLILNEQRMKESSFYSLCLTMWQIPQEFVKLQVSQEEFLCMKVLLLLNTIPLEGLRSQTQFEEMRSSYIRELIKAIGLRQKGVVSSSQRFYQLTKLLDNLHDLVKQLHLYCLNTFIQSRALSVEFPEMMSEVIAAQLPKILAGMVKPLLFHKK
Method in brief: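 PR-UAS-bla HEK 293T cells (beta-lactamase reporter under UAS) in 2% charcoal-stripped FBS, dosed with 23 nL compound after 6 hr, incubated 16hr at 37C. LiveBLAzer B/G FRET substrate added, fluorescence read after 2 hours.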

[12] = target: Progesterone receptor (Homo sapiens) (UniProt P06401); experiment: qHTS assay to identify small molecule antagonists of the progesterone receptor (PR) signaling pathway (AID 1346795; active = well fitted inhibition curve with a large enough effect in the signal ratio in the repeat runs, not every such curve was filed as active; the % refers to the signal ratio)
Method in brief: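 PR-UAS-bla HEK293T cells with beta-lactamase reporter under UAS control, in 2% charcoal-stripped FBS, treated with compounds plus 1 nM promegestone (R5020, final) for 16 hr at 37C. Read-out: FRET beta-lactamase substrate fluorescence after 2 hr at room temperature.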

[13] = qHTS assay to identify small molecule antagonists of the progesterone receptor (PR) signaling pathway - cell viability counter screen (AID 1346798); note: series mostly up to about 92 µM; nearly all actives have a fitted effect of over 50% in size
Method in brief: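 PR-UAS-bla HEK293T cells, 3,000/well in 2% charcoal-stripped FBS medium, dosed with compounds plus R5020 agonist and incubated 16 h at 37C. Viability then measured in the same wells by CellTiter-Glo luminescence after 30 min at RT.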

[14] = qHTS assay to identify small molecule agonists of the progesterone receptor (PR) signaling pathway - cell viability counter screen (AID 1346799; calls by dose curve; note: nearly all actives have a fitted effect of over 45% in size)
Method in brief: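 Counter screen in the PR-UAS-bla HEK293T wells (2% charcoal-stripped FBS, 16 h compound exposure at 37 C) after the bla read. CellTiter-Glo added, 30 min at room temperature, luminescence read as cell viability.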

[15] = qHTS assay to identify small molecule antagonists of the TGF-beta/Smad signaling pathway - cell viability counter screen (AID 1346824); note: nearly all actives have a fitted effect of over 50% in size
Method in brief: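 SBE-bla HEK 293T cells were plated overnight at 37 C, then given compounds in DMSO plus TGF-beta1 (added as 0.25 ng/mL solution) for 5 hr. After the bla read, CellTiter-Glo was added to the same wells and luminescence read after 30 min at room temperature.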

[16] = qHTS assay to identify small molecule agonists of the TGF-beta/Smad signaling pathway - cell viability counter screen (AID 1346829); note: top concentration of the series differs between compounds; nearly all actives have a fitted effect of over 45% in size
Method in brief: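 In parallel with the Smad reporter read, viability of HEK 293T cells stably carrying SBE-bla is quantified by ATP luminescence following 5 hr compound treatment.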

[17] = qHTS assay to identify small molecule agonists of the TGF-beta/Smad signaling pathway (AID 1346859; active = well fitted activation curve with a large enough effect in the signal ratio in the repeat runs, not every such curve was filed as active; the % refers to the signal ratio; note: series mostly up to about 77 µM)
Method in brief: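 SBE-bla HEK293T cells plated overnight, then compound exposure for 5 h at 37 C. Beta-lactamase reporter read with LiveBLAzer B/G FRET substrate after 2 h at room temperature, fluorescence at 405 nm excitation, 460/530 nm emission.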

[18] = target: Thyrotropin-releasing hormone receptor (Homo sapiens) (UniProt P34981); experiment: qHTS assay to identify small molecule antagonists of the thyrotropin-releasing hormone receptor (TRHR) signaling pathway (AID 1346877; active = well fitted inhibition curve with a large enough effect in the repeat runs, not every such curve was filed as active; note: series mostly up to about 51 µM)
Thyrotropin-releasing hormone receptor (Homo sapiens), sequence (P34981 whole entry, looked up): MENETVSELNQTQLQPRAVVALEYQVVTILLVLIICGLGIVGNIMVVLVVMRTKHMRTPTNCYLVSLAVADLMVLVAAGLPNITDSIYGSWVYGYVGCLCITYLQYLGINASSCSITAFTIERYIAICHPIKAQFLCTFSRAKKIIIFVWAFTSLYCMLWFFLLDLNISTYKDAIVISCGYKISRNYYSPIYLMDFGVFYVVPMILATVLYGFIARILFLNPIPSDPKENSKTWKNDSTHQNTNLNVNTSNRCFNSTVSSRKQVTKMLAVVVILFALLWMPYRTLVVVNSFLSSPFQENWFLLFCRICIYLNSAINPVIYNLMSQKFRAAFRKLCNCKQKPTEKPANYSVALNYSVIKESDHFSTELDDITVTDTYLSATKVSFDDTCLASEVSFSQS
Method in brief: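 In this cell-based calcium flux format, HEK293 cells expressing TRHR received test compound for 5 min before the agonist TRH (1 nM final). Dye loading lasted 2 h at 37 °C.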

[19] = target: Thyrotropin-releasing hormone receptor (Homo sapiens) (UniProt P34981); experiment: qHTS assay to identify small molecule agonists of the thyrotropin-releasing hormone receptor (TRHR) signaling pathway (AID 1346891; calls by dose curve; note: series mostly up to about 58 µM)
Method in brief: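 HEK293 cells expressing TRHR plated 18 h at 37 C/5% CO2, calcium dye-loaded 2 h at 37 C, then compound added (agonist mode); kinetic calcium fluorescence read 3 min at 1 s intervals; 15 concentrations in triplicate.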

[20] = Human pregnane X receptor (PXR) small molecule agonists, qHTS cell viability counter screen (AID 1346977); note: nearly all actives have a fitted effect of over 50% in size
Method in brief: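 PXR-Luc HepG2 cells (2,000/well, 5% charcoal-stripped FBS) preincubated 5 hr, then exposed to compounds 24 hr at 37 C. Viability read in the same wells by CellTiter-Fluor fluorescence, reagent added at 23 hr, 1 hr incubation.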

Measured: Potency

Nc1c(Cl)cc(Cl)cc1[N+](=O)[O-]
inactive: all assays above

CCC(CO)(CO)CO
not listed: [16]
inactive: all other assays above

O=P(O)(O)Oc1ccccc1
not listed: [5] | [10]
inactive: all other assays above

Cc1cn([C@H]2C[C@H](F)[C@@H](CO)O2)c(=O)[nH]c1=O
not listed: [18] | [19]
inactive: all other assays above

Cc1cccc2sc(N)nc12
not listed: [5] | [11] | [14] | [15] | [17] | [20]
inactive: all other assays above

CS(=O)(=O)c1ccc([C@@H](C[C@H]2CCC(=O)C2)C(=O)Nc2cnccn2)cc1Cl
not listed: [5] | [17] | [19]
inactive: all other assays above

Cc1cc(CCCOc2c(C)cc(-c3noc(C(F)(F)F)n3)cc2C)on1
not listed: [7] | [9] | [12] | [13] | [17]
inactive: all other assays above
